High-throughput results (PubChem)
A selection: hits, their analogues and other compounds. The true share with any hit is near 21%.
HCMV inh: qHTS Assay for inhibitors of the human cytomegalovirus (HCMV); HFF cells, HCMV-luciferase reporter, 72 h; active compounds read low; activity change, negative = inhibition, % at 57.5 µM; actives 4.5% (n = 410,000); in the data active = activity change below about -60%; inconclusive = no clear call, values can overlap the other calls; inactive = above about -39%; note: % is set by controls: 0 for no effect and ±100 for the full control effect
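Inhibition of viral replication was scored as loss of reporter luminescence in HFFs infected with HCMV-luciferase (MOI 1 PFU/cell) for 72 h; compounds tested at 2 doses, normalized to buffer and Salinomycin controls.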
Shiga inhibitor: A qHTS for Small Molecule Inhibitors of Shiga Toxin; actives 9.2% (n = 290,000); inhibition, % at 38.7 µM; Vero cells, Shiga toxin protein synthesis inhibition reporter; AID 2315, 2010; in the data active = inhibition mostly above about 28%, no sharp cut-off; inactive = mostly below about 43%; note: 0% is about no effect
Cycloheximide cs: Cycloheximide Counterscreen for Small Molecule Inhibitors of Shiga Toxin; cell reporter, cycloheximide protein synthesis inhibition counterscreen; max response, %; actives 12% (n = 300,000); in the data active = max response mostly above about 13%, no sharp cut-off; inactive = mostly below about 14%; note: read at 38.3 µM for the half of the compounds with a filed dose; 0% is about no effect
Pf growth 48h: Primary qHTS for delayed death inhibitors of the malarial parasite plastid, 48 hour incubation; P. falciparum luciferase growth in erythrocytes, 48 h; Potency, µM (doses to about 28.7 µM), without a hit: at the top dose activity change, negative = inhibition, usual class: inhibitors; actives 5.9% (n = 310,000); AID 504832, 2011; note: potency is the fitted concentration of half-maximal effect; % is set by controls: 0 for no effect and ±100 for the full control effect
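Luciferase-expressing P. falciparum in infected erythrocytes (2% hematocrit, 0.1% parasitemia final) in RPMI 1640/0.5% Albumax were exposed to compound for 48 hours at 37 C, 5% CO2; growth read as luminescence.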
Pf growth 96h: Primary qHTS for delayed death inhibitors of the malarial parasite plastid, 96 hour incubation. P. falciparum luciferase reporter growth, 96 h. Potency, µM (doses to about 28.7 µM), inactives show at the top dose activity change, negative = inhibition, actives largely listed as inhibitors. actives 6.9% (n = 320,000); note: potency is the fitted concentration of half-maximal effect; % is set by controls: 0 for no effect and ±100 for the full control effect
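96 h incubation, 37 C, 5% CO2, of luciferase-reporter P. falciparum-infected RBCs (2% hematocrit, 0.05% parasitemia final) with test compounds; endpoint luminescence.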
HCV inhibitor: qHTS Assay for Inhibitors of Hepatitis C Virus (HCV). Huh7.5.1 HCVcc-Cre infection, luciferase reporter, 44 h. Potency, µM (titrated, usually from 41.8 µM), inactives show at the highest dose activity change, negative = inhibition, hits mostly inhibitors. actives 3.4% (n = 340,000); note: potency is the fitted concentration of half-maximal effect; % is set by controls: 0 for no effect and ±100 for the full control effect
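Whole-lifecycle infectious HCVcc-Cre system; cells 1,000/well, compound then virus (~0.5 moi) added 4 h after plating, 44 h culture. Luciferase read 15 sec following 15 min substrate incubation, room temp.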
Active calls of the source: *; ? = inconclusive; . = no result shown; [ ] = dose if it differs, or a comment. Unless noted, calls come from the whole dose curve; as a rule, active = well fitted inhibition curve with a large enough effect; inconclusive = small, poorly fitted or top-dose-only effect, or another doubt; inactive = no such curve, though single readings can be large or run the other way.

SMILES | HCMV inh | Shiga inhibitor | Cycloheximide cs | Pf growth 48h | Pf growth 96h | HCV inhibitor
O=C(c1nc2ccccc2[nH]1)c1ccccc1[N+](=O)[O-] | 180 | 73* | 32* | 146% | 59% | 18%
O=C(NCc1nc2ncc(Br)cc2[nH]1)c1ccccc1 | 17 | 48 | 15* | 33% | 42% | -1%
O=C(c1ccc([N+](=O)[O-])o1)N1CCc2ccccc2C1 | 0 | -7 | -3 | ? | 5.2µM* | ?
O=C([C@@H]1CCCN1C(=O)c1cccs1)N1CCN(S(=O)(=O)c2cccc(F)c2)CC1 | -2 | . | . | -3% | -17% | ?
O=C(Nc1nc2cc3c(cc2s1)OCCO3)c1cccc(N2C(=O)CCC2=O)c1 | 4 | 36* | 21* | 72% | 98% | 3%
CCn1cc(C(=O)N[C@@H](C)C(=O)NCCCO)c(=O)c2cc3c(cc21)OCO3 | -29 | 3 | 3 | 29% | 6% | 4%
CC(=O)SC1CC(=O)N(c2ccc(C(C)(C)C)cc2)C1=O (stereo not given) | 12 | 11 | 4 | 24% | 36% | 13%
Oc1c(Cl)cc(CN2CCOCC2)c2cccnc12 | -99* | . | . | 4.7µM* | 5.9µM* | 2.5µM*
CCOC(=O)COc1ccc(/C=C(\C#N)c2nc3ccc(C)cc3[nH]2)cc1OC | -105* | . | . | . | . | .
Cc1cc(OCCCC(=O)NC2=NCCS2)ccc1Cl | 18 | -14 | 16 | 5% | . | 6%
COC(=O)c1cc2oc(C)cc2n1CC(=O)Nc1ccc(OC)c(OC)c1 | 8 | . | . | . | . | .
COc1ccc(OC)c(CNC(=O)CCCn2nc(C)c3c(C)n(-c4ccc(C)cc4)nc3c2=O)c1 | 9 | . | . | . | . | .
CCN(CC)CCN1C(=O)/C(=C\c2ccc(Cl)c([N+](=O)[O-])c2)SC1=Nc1ccc(OC)cc1 | -99* | -8 | -2 | ? | 11% | ?
Cc1cnc(C(=O)Nc2ccc(N3CCOCC3)cc2)cn1 | 3 | 66* | 22* | 114% | 15% | 1%
CCN1CCN(C(CNC(=O)c2ccc3c(c2)OCO3)c2cccnc2)CC1 (stereo not given) | 43 | 33 | 20* | 33% | 70% | 17%
COc1ccc(C2CC(=O)N(CC(=O)Nc3ccc(C)c(Cl)c3)c3ccccc3S2)cc1OC (stereo not given) | 6 | . | . | . | . | .
COC(=O)[C@]1(Cc2ccccc2)N[C@H](CN(C)C(=O)COc2ccccc2)[C@@H]2C(=O)N(Cc3ccccc3)C(=O)[C@@H]21 | -10 | . | . | . | . | ?
O=C(Nc1ccc2c(c1)OCO2)c1ccncc1 | 37 | 18 | 15 | 36% | ? | 25%
Cc1ncc(CO)c2c1Oc1nc(-c3ccccc3F)nc(SCC(=O)N(C)c3ccccc3)c1C2 | . | -9 | -3 | -15% | -16% | ?
Cc1cc(C)c2sc(N(CCN(C)C)C(=O)c3c(F)cccc3F)nc2c1 | 0 | -11 | -6 | ? | ? | -5%
COC(=O)Cc1ccc(OCc2ccc(Cl)nc2)cc1 | 39 | 52* | 37* | 112% | 32% | -17%
COc1ccc(C)c2sc(N(CCN(C)C)C(=O)c3cccc(N4C(=O)CCC4=O)c3)nc12 | -15 | . | . | ? | 13% | -3%
N#Cc1ccc(CSc2nnc(NC(=O)C3CC(=O)N(c4ccc5c(c4)OCCO5)C3)s2)cc1 (stereo not given) | . | -2 | 11* | 3% | -16% | 0%
CCCCN(CCCC)C(=S)NC(=O)c1ccccc1Cl | -29 | 10 | -4 | -4% | -24% | 9%
CCC(=O)NCCc1nc2cc(NC(=O)c3cccc([N+](=O)[O-])c3)ccc2n1C | 42 | 37 | 17 | 7% | -39% | 3%
SMILES | HCMV inh | Shiga inhibitor | Cycloheximide cs | Pf growth 48h | Pf growth 96h | HCV inhibitor
O=C(c1ccc(NC2=NC3CS(=O)(=O)CC3S2)cc1)N1CCN(C(=O)c2ccco2)CC1 (stereo not given) | 75 | -19 | 7 | 5% | 12% | -9%[8.37 µM]
Cc1cc(N2CCN(c3ccccc3)CC2)n2cc(-c3ccccc3)nc2n1 | 20 | 64 | 14 | ? | 7.4µM* | 19%
Cc1cc(C)c2c(NC(=S)Nc3ccccc3)n[nH]c2n1 | -23 | 26 | 13 | -15% | 60% | 1%
O=C(CC(Cc1ccccc1)C(=O)O)Nc1ccccc1 (stereo not given) | 0 | -10 | -2 | 34% | 185% | 14%
Cc1oc2c(c(C)nn2-c2ccccc2)c(=O)c1Cl | 51 | . | . | . | . | .
COc1ccccc1-c1cc(C(=O)Nc2cc(C)n(Cc3ccc(Cl)cc3)n2)no1 | -13 | -18 | -1 | 5.9µM* | 16% | ?
Cc1nn(-c2ccccc2)c(Cl)c1C(=O)NCC(C)c1ccccc1 (stereo not given) | 56 | 74* | 43* | -21% | ? | -11%
CC(C)(C)c1csc(NC(=O)c2ccc(Cl)s2)n1 | ? | 103* | 63* | 3.7µM* | . | 8.9µM*
O=C(NCc1ccccc1)C(c1ccccc1F)n1c(=O)c(-c2cc3ccccc3[nH]2)nc2ccccc21 (stereo not given) | 55 | . | . | . | . | .
CCOc1ccc(NC(=O)C2CCC(CNc3c(N4CCCCC4)c(=O)c3=O)CC2)cc1 (stereo not given) | -39 | -10 | 1 | 6.6µM* | 5.9µM* | -13%
O=C(c1cccs1)N1N=C(c2ccccc2)CC1c1ccccc1O (stereo not given) | -60* | 3 | -1 | 3.3µM* | 19% | -14%
Cc1ccc(S(=O)(=O)C2(C(=O)Nc3ccc(C)c(Cl)c3)CC2)cc1 | 6 | . | . | . | . | .
CCn1cc(C(=O)NCCCOC)c(=O)c2cc(S(=O)(=O)N3CCc4ccccc4C3)ccc21 | -15 | . | . | . | . | .
COc1cc(/C=N/NC(=S)Nc2cccc(C(=O)O)c2)ccc1O | -27 | 24 | 12* | 116% | 47% | 2%
CCOC(=O)C1CCCN(C(=O)/C=C/c2ccc(Cl)cc2)C1 (stereo not given) | -26 | 1 | -1 | 5% | -12% | -2%
Cc1csc(NC(=O)c2ccccc2)n1 | 103 | . | 43* | 216% | ? | -12%
CCCCNC(=O)c1cc2c(=O)n3cccc(C)c3nc2n(CCN2CCOCC2)c1=N | -30 | 10 | -4 | 3.7µM* | ? | -33%
O=c1[nH]cnc2c1nc(NCc1ccccc1)n2C1O[C@@H](CO)[C@H](O)[C@@H]1O (stereo not given in full) | -7 | 15 | -1 | -9% | 25% | 7%
